# Compound activity from PubChem.
# TEAD-YAP inh: TEAD-YAP interaction inhibition, primary screen, TEAD-YAP interaction inhibitor project, luminescence, HEK-TIYL cells; TEAD-Gal4/YAP UAS-luciferase luminescence; inhibition, % at 9.12 µM; 640,000 compounds, 1.4% hits; AID 1259422, 2018; in the data active means inhibition above about 32%
# FBW7 act: FBW7 E3 ligase activators, primary screen, biochemical, AlphaScreen, human; AlphaScreen FBW7–phospho-cyclin E peptide binding, activator screen; normalized activity (activation), % at 26.1 µM; 650,000 compounds, 0.13% hits; in the data active means normalized activity above about 1.9%;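 further: purified mutant Fbw7 with reduced substrate affinity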
# GPR151 activ: activators of human GPR151, primary screen, cell-based, PathHunter beta-arrestin, luminescence | AID 1508602, 2020 | activation, % at 11.2 µM | PathHunter beta-arrestin GPR151 cells | G-protein coupled receptor 151 (Homo sapiens), Q8TDV0 | 650,000 compounds, 1% hits; in the data active means activation above about 4.9%
# Target sequence (Q8TDV0 whole entry, looked up): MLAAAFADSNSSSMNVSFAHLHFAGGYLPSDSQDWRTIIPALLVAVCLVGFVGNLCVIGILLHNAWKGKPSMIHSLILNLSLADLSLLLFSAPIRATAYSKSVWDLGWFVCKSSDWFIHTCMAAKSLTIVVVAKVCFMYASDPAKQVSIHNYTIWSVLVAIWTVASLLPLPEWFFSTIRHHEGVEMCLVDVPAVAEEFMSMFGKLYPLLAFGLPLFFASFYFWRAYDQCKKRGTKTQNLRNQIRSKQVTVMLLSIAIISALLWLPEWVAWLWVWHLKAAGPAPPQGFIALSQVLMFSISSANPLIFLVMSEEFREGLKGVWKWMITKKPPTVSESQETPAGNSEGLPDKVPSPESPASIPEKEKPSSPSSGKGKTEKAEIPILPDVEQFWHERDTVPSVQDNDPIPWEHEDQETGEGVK
# MITF inh: MITF inhibitors, primary screen, biochemical, AlphaScreen, human. inhibition, % at 2.6 µM. 650,000 compounds, 0.91% hits. AlphaScreen MITF homodimerization, bead proximity signal. Microphthalmia-associated transcription factor (Homo sapiens), O75030; in the data active means inhibition above about 50%
# Hits are given with their value; – = inactive. Only some compounds are listed: those with a hit (about 3.5% of all), similar ones and a draw of the others.
SMILES,TEAD-YAP inh,FBW7 act,GPR151 activ,MITF inh
O=c1cc2oc3cc(O)c(O)cc3c(-c3ccc([N+](=O)[O-])cc3)c-2cc1O,–,–,–,97
Cc1nc2sc3c(c2c(=O)n1CC(=O)Nc1ccc(F)cc1F)CCCC3,–,–,–,–
COc1cc(OC)c2c(c1)C1C=CCC1C(c1ccc(C(=O)O)cc1)N2 (stereo not given),–,–,–,73.3
CC1=CC2=NC(=O)/C(=C\c3ccc([N+](=O)[O-])o3)C(=N)N2O1,–,–,–,65
Oc1ccc(CCNc2nc(Nc3ccc4ncccc4c3)nc3c2ncn3-c2ccccc2)cc1,45.6,–,–,–
CCCCOc1ccc(C(=O)Nc2cccc(O)c2)cc1,82,–,–,–
O=C(CSc1nnc(-c2ccncc2)n1Cc1ccccc1)c1ccc(Br)cc1,–,–,–,–
CCOC(=O)C(NC(=O)c1ccc(OC)cc1)(Nc1ccc(O)cc1)C(F)(F)F (stereo not given),–,–,–,–
O=C(Nc1ccc2oc(-c3ccc4ccccc4c3)nc2c1)c1cccc(Cl)c1Cl,–,1.9,–,–
O=C(CSc1ccc(F)cc1)NCc1ccco1,–,–,–,–
CCOC(=O)C1=C(C)NC2=C(C(=O)CC(c3cccs3)C2)C1c1ccsc1 (stereo not given),55,–,–,–
CCN(CC)c1nc(C)nc2sc(C(=O)Nc3ccc(Oc4ccccc4)cc3)c(C)c12,–,–,–,–
CN1CCc2c(sc3c2C(=O)NC(c2ccc(O)c(O)c2)N3)C1 (stereo not given),–,–,–,66
CCCn1c(=O)c2ccccc2n2c(SCC(=O)NC3CCCC3)nnc12,–,–,–,–
Cc1sc2nc(SCC(=O)Nc3ccccc3N3CCOCC3)nc(N)c2c1C,43,–,–,–
CN(C)N1C(N)=C(C#N)C(c2ccc(C(F)(F)F)cc2)C2=C1CCCC2=O (stereo not given),–,2.1,–,–
CN1C(=O)C(=C/C=C/c2ccco2)C(=O)N(C)C1=S,–,–,–,77
COc1ccccc1C1CN(CC(=O)N2CC[C@@H](O)C2)Cc2ccccc2O1 (stereo not given in full),–,–,–,–
Oc1cccc(-c2cnn3c(NCc4cccs4)ccnc23)c1,99,–,–,–
O=C(Cn1ccc(=NCc2ccccc2)cc1)c1ccc(I)cc1,66,–,–,–
O=C(Nc1ccc2c(c1)OCO2)C1CC12CCN(C(=O)c1ccc(-n3ccnc3)cc1)CC2 (stereo not given),–,–,–,–
O=C(NCc1ccccc1)c1cc(C2CC2)on1,–,–,–,–
COc1ccc(-c2cc3ccccc3oc2=O)cc1NC(=O)COc1ccccc1[N+](=O)[O-],–,–,–,–
CCOc1cc(C=C2C(=O)NC(=S)NC2=O)ccc1OCC(=O)O,–,–,–,70
O=c1c2cccc3c2c(nn1CCN1CCCCC1)-c1ccccc1-3,80,–,–,–
SMILES,TEAD-YAP inh,FBW7 act,GPR151 activ,MITF inh
Cc1ccc(NC2(C#N)C(=O)Nc3ccccc32)c(C)c1 (stereo not given),–,–,–,–
CN(Cc1c(F)cccc1Cl)C(=O)CSc1nnc(N)s1,–,–,–,–
COc1cc2nc(Nc3cnccn3)nc(Nc3cc(OC)c(OC)c(OC)c3)c2cc1OC,33,–,–,–
CC(=O)Nc1ccc(CN2CCc3c([nH]c4ccccc34)C2c2ccccn2)s1 (stereo not given),34.1,–,–,–
COc1cc(C(=O)/C=C/c2cccc(F)c2)ccc1O,56,–,–,–
CCN(CC)c1ccc2c(c1)OC(N)=C(C#N)C2c1cccnc1 (stereo not given),54,–,–,–
CCOc1ccc(C2C=C(c3ccc(CC)cc3)Nc3ncnn32)cc1OC (stereo not given),37,–,–,–
CC1=NN(c2ccc(Cl)c(C(=O)O)c2)C(=O)/C1=C/c1ccc(-c2cccc(C(F)(F)F)c2)o1,–,–,–,–
Cn1nccc1Nc1nc(Nc2ccccc2)c2ncn(CCN3CCCC3=O)c2n1,–,–,–,–
CCC(NS(=O)(=O)c1ccc2c(c1)SC(C)CN2C(C)=O)c1cccs1 (stereo not given),–,–,–,–
COc1ccccc1Cn1nccc1N,–,–,–,–
